Assay [1] concerns the target Glucocorticoid receptor (Homo sapiens) (UniProt P04150). Briefly: qHTS assay for small molecule agonists of glucocorticoid receptor signaling (AID 588532; active means well fitted curve in the direction sought with a large enough effect in the signal ratio, with a control signal flat; the % refers to the signal ratio;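 further: 100% = dexamethasone at 0.1 µM and 0% = DMSO only wells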). The conditions noted are these: HeLa MMTV-bla, beta-lactamase ratio, agonist, 18 h; activation: stronger effect = higher value, percent of dexamethasone control, DMSO zero. In outline: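 HeLa GRE-bla reporter cells; 18 h compound exposure at 37 C; 2 h CCF4 loading at room temperature; fluorescence at 460 and 530 nm; EC50 by Hill equation.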
On the technique in general: In qHTS, concentration-response curves come from the screen itself.

For assay [2], the target named is Peroxisome proliferator-activated receptor delta (Homo sapiens) (UniProt Q03181). Briefly: qHTS assay for small molecule agonists of peroxisome proliferator-activated receptor delta signaling (AID 588534).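 Further: 0% = DMSO basal wells and 100% = positive control agonist at 10 µM.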 The gist of the method:
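Reporter cells were plated and held 5 hrs at 37 C before compounds were added. After 18 hrs at 37 C, CCF4 dye was loaded for 2 hrs at RT and fluorescence measured.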

The nature of assay [3]: qHTS assay for small molecule antagonists of peroxisome proliferator-activated receptor delta signaling (AID 588535).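 Further: cells co-treated with a PPAR-delta agonist as stimulator during compound exposure.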 The conditions noted are these: HEK293T PPARd-UAS-bla, beta-lactamase FRET ratio, 18 h; 460 nm channel. The gist of the method: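 Cells were seeded at 4000 per well in assay medium containing 2% charcoal/dextran FBS and held 5 hrs at 37 C. Compounds were then added for 18 hrs. CCF4 substrate was applied for 2 hrs at room temperature before fluorescence reading.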

The target in assay [4] is Peroxisome proliferator-activated receptor gamma (Homo sapiens) (UniProt P37231). The assay can be described thus: qHTS assay for small molecule agonists of peroxisome proliferator-activated receptor gamma signaling (AID 588536; active means well fitted curve in the direction sought with a large enough effect in the signal ratio, with a control signal flat, not every such curve was filed as active; the % refers to the signal ratio;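 further: 0% = DMSO basal wells and 100% = rosiglitazone at 2 µM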). In outline:
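GeneBLAzer PPAR-gamma-UAS-bla HEK293 cells in 1% charcoal/dextran-treated FBS medium were treated 16 h at 37 C with compounds. Beta-lactamase activity was read by CCF4 ratio (460/530 nm). Response was normalized to 2 uM rosiglitazone (100%) and DMSO, then Hill-fitted for EC50 and efficacy.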

Assay [5] has the same target. Briefly: qHTS assay for small molecule antagonists of peroxisome proliferator-activated receptor gamma signaling (AID 588537; active means well fitted inhibition curve with a large enough effect in the signal ratio, with a control signal flat, not every such curve was filed as active; the % refers to the signal ratio;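 further: reporter cells co-stimulated with 50 nM rosiglitazone agonist during compound treatment; % of control where 0% means no effect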). In outline:
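Step one: plate 3000 HEK293 UAS-bla cells per well in medium with 1% stripped serum and hold 6-6.5 h at 37 C. Step two: add compound and 50 nM agonist for 16 h. Step three: CCF4 loading, fluorescence read.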

Assay [6] deals with Vitamin D3 receptor (Homo sapiens) (UniProt P11473). The assay can be described thus: qHTS assay for small molecule antagonists of vitamin D receptor signaling (AID 588541).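 Further: receptor activated by calcitriol during compound treatment; series mostly up to about 77 µM; on the % scale 0 is the no-effect control and ±100 the full control effect.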 The gist of the method:
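VDR-UAS-bla HEK293T cells in 2% charcoal-stripped FBS were stimulated with 1-alpha,25-dihydroxyvitamin D3 (3 nM final) plus compound for 16 h at 37 C. The beta-lactamase CCF4 readout was normalized to 50 nM agonist and DMSO, and Hill fits gave IC50.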

The target is the same in assay [7]. The assay can be described thus: qHTS assay for small molecule agonists of vitamin D receptor signaling (AID 588543).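 Further: 0% = DMSO basal and 100% = reference agonist control.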 In outline:
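β-lactamase reporter, VDR-UAS-bla HEK293T, agonist mode. Cells plated 5 h at 37 °C, compound titration 16 h at 37 °C, CCF4 dye 2 h RT, ratio 460/530 nm. Hill fit → EC50, efficacy vs 50 nM 1α,25-(OH)2D3.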

The target of assay [8] is Retinoic acid receptor RXR-alpha (Homo sapiens) (UniProt P19793). The assay can be described thus: qHTS assay for small molecule agonists of retinoid X receptor alpha signaling (AID 588544).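 Further: 0% = DMSO basal wells and 100% = reference agonist.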
Assay [9] concerns the target Thyroid hormone receptor beta (Homo sapiens) (UniProt P10828). Briefly: qHTS assay for small molecule agonists of thyroid hormone receptor beta signaling (AID 588545).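 Further: 0% = DMSO only and 100% = 10 nM T3.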 The gist of the method:
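Compounds were tested as agonists in TR-UAS-bla-GripTite HEK 293 cells. After 18 hrs at 37 C, CCF4 substrate was added and fluorescence read after 2 hrs at room temperature.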

The nature of assay [10]: qHTS assay for small molecule antagonists of retinoid X receptor alpha signaling (AID 588546; active means well fitted inhibition curve with a large enough effect in the signal ratio, with a control signal flat, not every such curve was filed as active; the % refers to the signal ratio;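 further: cells stimulated with 9-cis-retinoic acid as agonist; on the % scale 0 is the no-effect control and ±100 the full control effect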). As to conditions: HEK293T RXRa-UAS-bla, beta-lactamase ratio, antagonist mode; measured here: W530 green channel, cytotoxicity proxy. The gist of the method: (§1)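 Beta-lactamase reporter inhibition, read as CCF4 fluorescence ratio (ex 405, em 460/530 nm) after 2 h at RT. HEK293T UAS-bla cells, 2500/well, were stimulated with 9-cis-RA at 500 or 100 nM final alongside test compound for 18 h at 37 C.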

The target of assay [11] is Retinoic acid receptor RXR-alpha (Homo sapiens) (UniProt P19793). Described as above. The conditions noted are these: HEK293T RXRa-UAS-bla, beta-lactamase ratio, antagonist mode. In outline:
as §1

Assay [12] has as its target Thyroid hormone receptor beta (Homo sapiens) (UniProt P10828). Briefly: qHTS assay for small molecule antagonists of thyroid hormone receptor beta signaling (AID 588547; active means well fitted inhibition curve with a large enough effect in the signal ratio, with a control signal flat, not every such curve was filed as active; the % refers to the signal ratio;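 further: cells stimulated with 0.4 nM T3 agonist during compound exposure; series mostly up to about 77 µM; on the % scale 0 is the no-effect control and ±100 the full control effect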). As to conditions: TR-UAS-bla HEK293, beta-lactamase ratio, antagonist mode, 18 h. In outline: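 TR-UAS-bla GripTite HEK293 cells in 2% charcoal/dextran FBS medium; compounds 0.59 nM to 92 uM with T3 at 0.4nM final, 18 h at 37 C. Beta-lactamase read by CCF4 fluorescence (460/530 nm); Hill fits gave IC50 and efficacy.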

Assay [13] can be described thus: qHTS assay for small molecule activators of the p53 signaling pathway (AID 651743; active means well fitted activation curve with a large enough effect in the signal ratio, not every such curve was filed as active; the % refers to the signal ratio; further: series mostly up to about 92 µM; % of control where 0% means no effect). As to conditions: HCT-116 p53RE-bla, beta-lactamase FRET ratio, 16 h; activation: stronger effect = higher value. The gist of the method: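 HCT-116 p53RE-bla, 4,000 cells/well; 5 h settle; cpd/DMSO 16 h, 37 C; LiveBLAzer B/G 2 h RT; fluorescence intensity.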
Assay [14] is described as follows: qHTS assay for environmental chemicals that activate the Aryl hydrocarbon Receptor (AhR) signaling pathway (AID 651777; active means well fitted curve in the direction sought with a large enough effect; an effect the other way counts as inactive or inconclusive; further: % of control where 0% means no effect; nearly all actives have a fitted effect of over 15% in size). As to conditions: 1A2-DRE human hepatoma cells, luciferase, 24 h; activation: stronger effect = higher value. The gist of the method:
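Induction of CYP1A2 transcription through AhR is detected by luciferase in 1A2-DRE hepatoma cells. Compounds or DMSO act for 24 hr at 37 C before a 30 min One-Glo step at room temperature.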

Assay [15] concerns the target Peroxisome proliferator-activated receptor alpha (Homo sapiens) (UniProt Q07869). The assay can be described thus: qHTS assay for small molecule agonists of the peroxisome proliferator-activated receptor alpha (PPARalpha) signaling pathway (AID 651778; active means well fitted curve in the direction sought with a large enough effect; an effect the other way counts as inactive or inconclusive; further: % of control where 0% means no effect). The conditions noted are these: PathHunter PPARalpha complementation, chemiluminescence, 6 h; max response: stronger effect = higher value. In outline:
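Enzyme-fragment complementation assay in which ligand-bound PPARalpha translocates and forms an active enzyme that generates chemiluminescence. Cells were plated overnight, exposed to compound for 6 hr at 37 C, and then given detection reagent for 60 min at room temperature.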

Assay [16] in a line: qHTS assay for small molecule agonists of the antioxidant response element (ARE) signaling pathway measured by Nrf2-dependant transcriptional activity (AID 720636; active means well fitted curve in the direction sought with a large enough effect in the repeat runs; an effect the other way counts as inactive or inconclusive;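 further: HepG2 cells with an ARE-driven luciferase reporter; % of control where 0% means no effect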). In outline: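 We exposed ARE-luc HepG2 cells, seeded in assay medium with 1% dialyzed FBS and allowed 6 hr to adhere, to test compounds overnight (16 hr, 37 C) before measuring luciferase with ONE-Glo.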
A short description of assay [17]: qHTS assay for small molecule agonists of the antioxidant response element (ARE) signaling pathway measured by Nrf2-dependant transcriptional activity - cell viability counter screen (AID 720653; active means well fitted curve in the direction sought with a large enough effect in the repeat runs; an effect the other way counts as inactive or inconclusive; further: on the % scale 0 is the no-effect control and ±100 the full control effect). As to conditions: ARE-bla HepG2 viability, CellTiter-Glo ATP luminescence, 16 h; max response: stronger effect = lower value. The gist of the method:
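ARE-bla HepG2 cells treated with compounds for 16 h at 37C; this counter screen measures viability as intracellular ATP by CellTiter-Glo luminescence after 30 min at room temperature.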

The nature of assay [18]: qHTS assay for cell viability of HEK293 cells (AID 743288; active means well fitted curve in the direction sought with a large enough effect; an effect the other way counts as inactive or inconclusive; further: on the % scale 0 is the no-effect control and ±100 the full control effect; nearly all actives have a fitted effect of over 50% in size). The conditions noted are these: ATP luminescence (CellTiter-Glo), 18 h; max response: stronger effect = lower value. The gist of the method: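 Environmental chemicals tested in qHTS format against parental HEK293 cells; 18 h treatment, 37 C; read-out ATP luminescence (CellTiter-Glo), 30 min RT development.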
Assay [19] in a line: qHTS assay for cell viability of the p53RE-bla HCT-116 cell line (AID 743292; active means well fitted curve in the direction sought with a large enough effect; an effect the other way counts as inactive or inconclusive; further: on the % scale 0 is the no-effect control and ±100 the full control effect; nearly all actives have a fitted effect of over 55% in size). The gist of the method: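 In this qHTS counter-screen, metabolically competent p53RE-bla HCT-116 cells were counted via their ATP content. Compounds were applied for 16 h at 37 C and luciferase-coupled luminescence was measured.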
Assay [20] has as its target Nuclear receptor subfamily 1 group I member 2 (Rattus norvegicus) (UniProt Q9R1A7). Briefly: qHTS assay for small molecule activators of the rat pregnane X receptor (rPXR) signaling pathway (AID 651751; call rule not given here; further: 0% is about no effect). The conditions noted are these: rPXR reporter cells, luciferase (One-Glo), 24 h.

Inconclusive results are not listed. Active and inactive are the calls of the source. Unless noted, the call rests on the fitted dose curve.

From PubChem BioAssay (NCATS) come the findings set out here.

Sequence of Glucocorticoid receptor (Homo sapiens) (P04150 whole entry, looked up): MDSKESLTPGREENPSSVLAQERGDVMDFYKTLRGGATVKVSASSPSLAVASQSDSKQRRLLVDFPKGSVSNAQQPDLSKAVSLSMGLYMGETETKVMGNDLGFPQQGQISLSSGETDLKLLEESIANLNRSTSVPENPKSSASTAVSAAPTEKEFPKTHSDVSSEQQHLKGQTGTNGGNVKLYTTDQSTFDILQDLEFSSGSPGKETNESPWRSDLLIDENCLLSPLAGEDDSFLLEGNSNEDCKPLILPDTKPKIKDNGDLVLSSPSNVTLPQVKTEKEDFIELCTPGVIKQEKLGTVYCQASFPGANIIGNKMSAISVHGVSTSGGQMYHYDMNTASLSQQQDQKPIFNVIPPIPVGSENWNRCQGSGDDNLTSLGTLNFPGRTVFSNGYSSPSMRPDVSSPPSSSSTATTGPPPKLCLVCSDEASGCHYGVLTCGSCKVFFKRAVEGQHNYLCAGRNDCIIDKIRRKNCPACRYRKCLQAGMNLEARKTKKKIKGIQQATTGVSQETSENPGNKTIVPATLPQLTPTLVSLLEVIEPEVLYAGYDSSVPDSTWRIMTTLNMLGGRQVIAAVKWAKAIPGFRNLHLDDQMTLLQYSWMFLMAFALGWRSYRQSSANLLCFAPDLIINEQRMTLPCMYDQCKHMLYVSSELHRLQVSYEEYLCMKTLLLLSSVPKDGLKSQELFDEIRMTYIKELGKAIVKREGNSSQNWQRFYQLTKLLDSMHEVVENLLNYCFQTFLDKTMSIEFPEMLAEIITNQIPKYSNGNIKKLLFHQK
Sequence of Peroxisome proliferator-activated receptor delta (Homo sapiens) (Q03181 whole entry, looked up): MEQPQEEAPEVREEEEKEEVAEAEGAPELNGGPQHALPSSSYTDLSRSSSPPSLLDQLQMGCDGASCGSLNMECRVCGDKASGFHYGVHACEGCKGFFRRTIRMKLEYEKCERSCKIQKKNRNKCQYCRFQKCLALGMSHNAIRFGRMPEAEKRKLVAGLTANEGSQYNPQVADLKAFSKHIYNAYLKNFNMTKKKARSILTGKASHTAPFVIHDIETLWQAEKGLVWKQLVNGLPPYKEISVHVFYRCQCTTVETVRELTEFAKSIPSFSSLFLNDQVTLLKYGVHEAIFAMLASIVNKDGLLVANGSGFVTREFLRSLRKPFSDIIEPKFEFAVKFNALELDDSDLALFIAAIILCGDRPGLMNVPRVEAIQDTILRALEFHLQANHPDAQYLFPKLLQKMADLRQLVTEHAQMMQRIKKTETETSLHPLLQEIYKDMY
Sequence of Thyroid hormone receptor beta (Homo sapiens) (P10828 whole entry, looked up): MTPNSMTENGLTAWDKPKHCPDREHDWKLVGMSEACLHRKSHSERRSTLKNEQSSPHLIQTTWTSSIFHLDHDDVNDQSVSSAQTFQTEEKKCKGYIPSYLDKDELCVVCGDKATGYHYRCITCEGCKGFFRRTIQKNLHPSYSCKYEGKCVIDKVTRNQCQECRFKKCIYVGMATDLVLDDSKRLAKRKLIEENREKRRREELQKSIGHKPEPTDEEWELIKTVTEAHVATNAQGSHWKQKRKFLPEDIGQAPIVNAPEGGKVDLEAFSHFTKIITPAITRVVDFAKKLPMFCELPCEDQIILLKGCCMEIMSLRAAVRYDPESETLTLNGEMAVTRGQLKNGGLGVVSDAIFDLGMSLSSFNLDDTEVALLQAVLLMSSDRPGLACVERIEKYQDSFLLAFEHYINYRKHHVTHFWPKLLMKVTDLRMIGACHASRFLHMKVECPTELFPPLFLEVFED
Sequence of Retinoic acid receptor RXR-alpha (Homo sapiens) (P19793 whole entry, looked up): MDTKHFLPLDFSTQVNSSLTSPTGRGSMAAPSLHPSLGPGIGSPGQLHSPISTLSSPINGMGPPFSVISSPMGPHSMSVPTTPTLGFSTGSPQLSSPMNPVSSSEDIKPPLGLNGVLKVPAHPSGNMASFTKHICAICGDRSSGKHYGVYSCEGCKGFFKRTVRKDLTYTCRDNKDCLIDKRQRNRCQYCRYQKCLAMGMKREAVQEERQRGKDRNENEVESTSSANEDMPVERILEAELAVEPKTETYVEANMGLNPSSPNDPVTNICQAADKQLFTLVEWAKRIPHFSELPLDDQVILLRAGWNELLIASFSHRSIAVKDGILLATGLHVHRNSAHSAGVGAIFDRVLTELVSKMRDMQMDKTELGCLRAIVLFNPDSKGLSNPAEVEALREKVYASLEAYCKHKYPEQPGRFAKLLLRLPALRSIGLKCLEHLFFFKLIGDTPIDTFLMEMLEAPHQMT
Sequence of Peroxisome proliferator-activated receptor gamma (Homo sapiens) (P37231 whole entry, looked up): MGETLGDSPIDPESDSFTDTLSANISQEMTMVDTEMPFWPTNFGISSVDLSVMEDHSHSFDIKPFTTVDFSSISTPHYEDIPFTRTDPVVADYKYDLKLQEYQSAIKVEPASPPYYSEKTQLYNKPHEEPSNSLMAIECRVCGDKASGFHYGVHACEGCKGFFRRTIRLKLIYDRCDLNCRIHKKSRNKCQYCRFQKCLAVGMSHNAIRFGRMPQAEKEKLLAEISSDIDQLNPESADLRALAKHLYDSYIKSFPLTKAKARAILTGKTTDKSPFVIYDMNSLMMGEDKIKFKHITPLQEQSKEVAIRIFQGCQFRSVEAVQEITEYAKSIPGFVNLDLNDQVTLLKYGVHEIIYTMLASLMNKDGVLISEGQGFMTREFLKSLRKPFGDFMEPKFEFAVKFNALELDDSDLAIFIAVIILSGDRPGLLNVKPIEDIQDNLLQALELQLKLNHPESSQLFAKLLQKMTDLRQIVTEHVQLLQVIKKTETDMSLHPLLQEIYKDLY
Sequence of Peroxisome proliferator-activated receptor alpha (Homo sapiens) (Q07869 whole entry, looked up, the tested form may be a part): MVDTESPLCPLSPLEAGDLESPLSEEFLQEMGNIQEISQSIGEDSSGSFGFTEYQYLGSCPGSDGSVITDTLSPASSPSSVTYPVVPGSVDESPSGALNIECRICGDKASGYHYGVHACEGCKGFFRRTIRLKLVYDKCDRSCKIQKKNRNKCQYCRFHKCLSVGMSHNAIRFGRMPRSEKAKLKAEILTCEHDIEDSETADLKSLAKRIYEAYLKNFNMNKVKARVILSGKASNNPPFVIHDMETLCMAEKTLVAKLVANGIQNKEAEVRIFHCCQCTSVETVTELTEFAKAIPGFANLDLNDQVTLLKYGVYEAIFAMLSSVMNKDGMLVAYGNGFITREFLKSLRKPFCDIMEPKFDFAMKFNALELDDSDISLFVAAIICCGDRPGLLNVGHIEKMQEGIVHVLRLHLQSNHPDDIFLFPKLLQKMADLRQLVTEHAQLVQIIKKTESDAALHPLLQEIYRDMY
Sequence of Vitamin D3 receptor (Homo sapiens) (P11473 whole entry, looked up): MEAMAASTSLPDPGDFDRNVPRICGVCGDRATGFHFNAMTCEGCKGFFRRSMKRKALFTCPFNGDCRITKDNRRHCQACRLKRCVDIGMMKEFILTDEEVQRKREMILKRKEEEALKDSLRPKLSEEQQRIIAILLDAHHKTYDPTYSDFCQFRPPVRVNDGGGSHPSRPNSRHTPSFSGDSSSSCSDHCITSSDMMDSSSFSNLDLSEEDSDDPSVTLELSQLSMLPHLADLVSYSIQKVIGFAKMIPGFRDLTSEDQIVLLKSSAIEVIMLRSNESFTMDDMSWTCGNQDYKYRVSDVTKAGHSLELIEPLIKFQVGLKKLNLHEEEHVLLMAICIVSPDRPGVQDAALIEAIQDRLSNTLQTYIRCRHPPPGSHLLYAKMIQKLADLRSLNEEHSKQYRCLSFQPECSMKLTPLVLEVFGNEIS
Sequence of Nuclear receptor subfamily 1 group I member 2 (Rattus norvegicus) (Q9R1A7 whole entry, looked up): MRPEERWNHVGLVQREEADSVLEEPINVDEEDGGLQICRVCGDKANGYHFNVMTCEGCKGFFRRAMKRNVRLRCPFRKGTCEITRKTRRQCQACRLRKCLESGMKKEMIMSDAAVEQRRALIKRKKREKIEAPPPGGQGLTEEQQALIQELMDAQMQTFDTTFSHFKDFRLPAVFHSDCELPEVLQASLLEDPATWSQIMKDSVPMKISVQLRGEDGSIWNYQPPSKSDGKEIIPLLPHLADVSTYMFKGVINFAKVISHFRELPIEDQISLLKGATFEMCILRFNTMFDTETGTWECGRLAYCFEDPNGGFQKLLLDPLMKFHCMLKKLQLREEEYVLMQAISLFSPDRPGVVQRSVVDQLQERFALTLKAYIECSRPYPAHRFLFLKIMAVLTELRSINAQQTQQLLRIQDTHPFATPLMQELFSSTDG

`CCOP(=O)(OCC)SCS(=O)(=O)C(C)(C)C`: the activation in [1] was -1.34% (inactive); in assay [13] it was 2.21% (inactive); in assay [14], 2.25% (inactive). The compound was called inactive in [2] and in assay [7]. Further, the max response is -7.9% in assay [3]; -4.31% in assay [10]; 2.18% (inactive) in assay [11]; -3.37% (inactive) in [15]; 1.67% (inactive) in assay [17]; -4.67% (inactive) in assay [18]. For the same compound, the max response in [20] was 5.96% (inactive). The Potency entry in assay [4], in assay [5], in assay [6], in assay [8], in [9] and in assay [16] was “inactive” throughout. In assay [19], the Potency result is “inactive”. The activity change % (negative = inhibition) in assay [12] is -16.4% (inactive).

Turning to `CC(C)N(C(=O)COc1nnc(C(F)(F)F)s1)c1ccc(F)cc1`, the activation in assay [1] is 1.07% (inactive); in assay [13] it was 0.0644% (inactive); in assay [14] it was -0.614% (inactive). For the same compound, the compound was called inactive in assay [2]. For the same compound, the max response is -37.1% in assay [3]; -0.147% (inactive) in assay [15]; -9% (inactive) in assay [17]; -8% (inactive) in [18]; -3.84% (inactive) in assay [20]. The Potency result in [4], in assay [9] and in [19] was “inactive” throughout. Further, the activity change % (negative = inhibition) in assay [12] was -0.765% (inactive).

Take `Clc1ccc(-c2cc(Cl)c(Cl)cc2Cl)cc1Cl`: the figures for the activation in assay [1] and in assay [13] were -2.9% (inactive) and -5.87% (inactive), respectively. In addition, the compound was classed as inactive in assay [2]. The Potency entry in assay [4], in assay [5], in assay [6], in assay [9], in [16] and in assay [19] was “inactive” in each case. For the same compound, the max response in [10] was -9.16%; in assay [11] it was 4.83% (inactive); in assay [15], 0.243% (inactive); in assay [17] it was 3.45% (inactive); in [18] it was -23.9% (inactive); in [20], -1.84% (inactive). Also, the activity change % (negative = inhibition) in assay [12] is -25.9% (inactive).

On to `CNC(=O)Oc1cc(C)c(SC)c(C)c1`, for which the activation is 13.5% (inactive) in assay [1], -3.45% (inactive) in assay [13] and 0.0661% (inactive) in assay [14]. Moreover, the results for the max response in assay [3] and in assay [17] were 12.6% and -13.2% (inactive), respectively. Also, the Potency entry in [4], in assay [5], in [6], in assay [9], in assay [16] and in [19] was “inactive” in each case. The compound was classed as inactive in [7]. The activity change % (negative = inhibition) in assay [12] was -16.8% (inactive).

Take `CCOP(=O)(NC(C)C)Oc1ccc(S(C)(=O)=O)c(C)c1` (centres undefined): the figures for the activation in assay [1], in assay [13] and in [14] were 2.64% (inactive), 0.006% (inactive) and 1.16% (inactive), respectively. Also, the outcome in assay [2] and in assay [7] was inactive. Moreover, the Potency entry in assay [4], in assay [5], in [6], in [9], in assay [16] and in [19] was “inactive” in each case. The max response in assay [10] is -11.4%; in assay [11], 6.87% (inactive); in assay [17], -4.32% (inactive); in assay [18], -9.88% (inactive); in assay [20], 4.77% (inactive). Also, the activity change % (negative = inhibition) in assay [12] is 9.01% (inactive).

Turning to `O=C(O)C1(O)c2ccccc2-c2ccc(Cl)cc21` (centres undefined), the values for the activation in [1] and in assay [13] were -12.8% (inactive) and 13.8% (inactive), respectively. Also, the Potency entry in assay [6], in assay [9] and in assay [19] was “inactive” throughout. For the same compound, the outcome in [7] was inactive. For the same compound, the activity change % (negative = inhibition) in assay [12] is -1.32% (inactive). The max response was 13.5% (inactive) in assay [15], -16.8% (inactive) in assay [17] and -18.3% (inactive) in assay [18].
